# This is a sample that favours compounds with a hit; in the whole collection about 1.5% have one here.
# Tb PFK inh: inhibitors of T. brucei phosphofructokinase | O15648 | T. brucei PFK, ADP-Glo luminescence | Potency, µM (doses to about 57.5 µM), without a hit: at the top dose activity, negative = inhibition, hits mostly inhibitors | 0.17% of 330,000 active | AID 485367;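 further: potency means the concentration at half of the fitted maximal effect; 0% = uninhibited 1x PFK enzyme wells and -100% = no-enzyme wells; nearly all actives have a fitted effect of over 60% in size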
# Target sequence (O15648 whole entry, looked up): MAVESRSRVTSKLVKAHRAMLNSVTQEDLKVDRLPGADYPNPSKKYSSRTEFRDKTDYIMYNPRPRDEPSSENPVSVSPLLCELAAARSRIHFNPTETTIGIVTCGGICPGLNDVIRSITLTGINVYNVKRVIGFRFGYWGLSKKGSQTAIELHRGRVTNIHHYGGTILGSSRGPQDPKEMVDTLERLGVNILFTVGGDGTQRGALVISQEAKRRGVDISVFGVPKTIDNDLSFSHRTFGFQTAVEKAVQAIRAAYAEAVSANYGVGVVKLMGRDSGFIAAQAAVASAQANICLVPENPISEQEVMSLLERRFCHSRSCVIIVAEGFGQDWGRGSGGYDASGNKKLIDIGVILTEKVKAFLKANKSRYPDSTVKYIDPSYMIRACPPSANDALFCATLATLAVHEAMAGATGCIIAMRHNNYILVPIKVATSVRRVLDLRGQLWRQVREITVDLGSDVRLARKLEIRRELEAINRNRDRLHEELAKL
#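 In TEA buffer at pH 8.0 with 5 mM MgCl2, enzyme (1.25 nM) converted F6P (0.5 mM) and ATP (0.1 mM) for 45 min at room temperature. ADP product was read by luciferase luminescence.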
# WRN inhibitor: WRN helicase (human) inhibition; Q14191; WRN helicase unwinding, fluorescent forked duplex, kinetic; Potency, µM (top dose mostly 114 µM), inactives show at the highest dose activity change, negative = inhibition, actives largely listed as inhibitors; 0.46% of 360,000 active; further: potency means the concentration at half of the fitted maximal effect; nearly all actives have a fitted effect of over 55% in size
#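 Kinetic red-fluorescence monitoring (525/598 nm) tracks WRN helicase activity after 100 nM fluorophore-quencher forked duplex and 2 mM ATP are added to 20 nM enzyme pretreated 15 min at room temperature with compound.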
# FEN1 inhibitor: inhibitors of human flap endonuclease 1; P39748; Recombinant FEN1 flap cleavage, fluorescence, 15 min; Potency, µM (highest dose often 114 µM), for inactives: top-dose activity change, negative = inhibition, hits mostly inhibitors; 0.35% of 390,000 active; further: potency means the concentration at half of the fitted maximal effect; nearly all actives have a fitted effect of over 65% in size
#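 With each library titrated from low to high concentration, compounds met 10 nM FEN1 for 15 min at room temperature before 50 nM substrate was added; readings at 0 and 15 min fed four-parameter Hill curve fits.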
# TDP1 inh: blocks human tyrosyl-DNA phosphodiesterase 1. Potency, µM (doses to about 130 µM), inactives show at the top dose activity change, negative = inhibition, hits mostly inhibitors. recombinant TDP1, AlphaScreen DNA substrate cleavage. 0.28% of 350,000 active. Q9NUW8; further: potency means the concentration at half of the fitted maximal effect; nearly all actives have a fitted effect of over 40% in size
#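 Recombinant human Tdp1 (E. coli-expressed, 1 nM final) preincubated with compounds 15 min at room temperature, then 5'-biotin/3'-phosphotyrosine-FITC DNA substrate (15 nM final) added for 5 min. AlphaScreen beads (10 ug/ml final) added 10 min; cleavage lowers signal.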
# PGK inhibitor: T. brucei PGK inhibition; P07378; PGK/GAPDH coupled, Kinase-Glo luminescence, 60 min; Potency, µM (doses to about 57.5 µM), without a hit: at the top dose activity change, negative = inhibition, usual class: inhibitors; 0.043% of 380,000 active; AID 602233; further: potency means the concentration at half of the fitted maximal effect; nearly all actives have a fitted effect of over 60% in size
#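 Luminescent ATP detection (Kinase-Glo Plus) follows a 60-minute room-temperature incubation, with wells lacking PGK as controls. Buffer: 100 mM TEA (pH 7.6), 5 mM MgCl2, 0.01% Tween-20. Coupling enzyme GAPDH (100 nM final) supplies unstable 1,3-BPG in-well.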
# PI5P4K alpha inh: PI5P4K alpha (human) kinase inhibition. P48426. PI5P4Kalpha enzyme, ADP-Glo luminescence, 60 min; active compounds read low. 1.2% of 330,000 active. AID 652105. max response, %; active means max response of -50% or lower; inconclusive means between -30% and -50%; inactive means -30% or higher; further: value at the top dose of about 77 µM
#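 Single end-point luminescence (ADP-Glo) quantified ADP from PI5P4Kalpha turnover; ATP 5 microM final, 1 h at RT, 0.1% CHAPS and 0.28 mM EGTA in HEPES pH 7.4.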
# An asterisk follows results filed as active; i = inactive; ? = inconclusive; . = not tested or not shown; [ ] = remark or other dose. Unless noted, the call rests on the fitted dose curve; in most records, active means well fitted curve in the direction sought with a large enough effect; inconclusive means small, poorly fitted or top-dose-only effect, or another doubt; inactive means no such curve, though single readings can be large; an effect the other way counts as inactive or inconclusive. Unless noted, on the % scale 0 is the no-effect control and ±100 the full control effect.
SMILES,Tb PFK inh,WRN inhibitor,FEN1 inhibitor,TDP1 inh,PGK inhibitor,PI5P4K alpha inh
O=C(NC1CCCCC1)c1sc(=S)n2c1[nH]c(=O)c1ccccc12,2%,50µM*,?,2%,-4%,36
CCCCn1c(N)c(N(CC(C)C)C(=O)c2cc(-c3ccc(OC)cc3)nc3ccccc23)c(=O)[nH]c1=O,.,7%,-4%,.,-9%,-4
O=C(N/N=C/c1sc(=O)n(Cc2ccc(Br)cc2)c1Cl)c1ccco1,-6%,-28%,?,40µM*,-23%,-17
CC[C@H](C)[C@H](NC(=O)[C@H](CCC(=O)O)NC(=O)CNC(=O)[C@H](CCCCN)NC(=O)[C@H](CCC(=O)O)NC(=O)[C@H](CCSC)NC(=O)[C@H](CCSC)NC(=O)[C@H](CCSC)NC(=O)[C@H](CCC(=O)O)NC(=O)CNC(=O)[C@H](CO)NC(=O)[C@H](CO)NC(=O)[C@H](CO)NC(=O)[C@@H](N)CC(N)=O)C(=O)N[C@@H](CCCCN)C(=O)O,.,.,.,8%,.,.
CN(C)c1ccc(/C=C/c2ccc3c4ccccc4ccc3[n+]2-c2ccccc2)cc1,-11%,13µM*,8.9µM*,15%,?,-87*
CC(=NNC(=O)c1ccc(NS(=O)(=O)c2ccc(Br)cc2)cc1)c1cccnc1,5%,-26%,1%,2%,0%,-53*
COc1ccc(C2CC(=O)N3CN(c4ccccc4F)CSC3=C2C#N)cc1OC (centres undefined),-7%,-5%,?,5%,-4%,-84*
Cc1ccc(CNC(=O)CSc2ccsc2[N+](=O)[O-])cc1,-3%,-3%[57.1 µM],4%,0%,2%,-9
O=C(CBr)c1ccc(Oc2ccc(C(=O)C[n+]3cccc(Br)c3)cc2)cc1,.,.,-21%,.,.,.
CC(C)CNC(=O)CN1c2cccc3cccc(c23)S1(=O)=O,16%,8%,-2%,9%,-2%,3
COc1ccc(/C=C2/C(=O)N(c3nc4ccccc4s3)N=C2CSc2ccc(Cl)cc2)cc1,10%,-16%,0%,7%,i,-72*
Cc1cc(C(=O)OCC(=O)NC2CCCCC2C)c2ccccc2n1 (centres undefined),4%,-3%,1%,0%,i,-2
Oc1c(Br)cc(/C=N/n2c(-c3ccccc3)n[nH]c2=S)c(O)c1Br,2%,?,?,1%,-14%,-85*
O=C(Nc1ccncc1)C1C(=O)c2ccccc2N(Cc2ccccc2)C1=O (centres undefined),.,.,10%,0%,.,.
CC1=NN(c2ccc(C)cc2)C(=O)/C1=C/c1ccc(-c2cc([N+](=O)[O-])ccc2O)o1,?,?,-19%,.,-2%,-94*
O=C(O)c1cccc(NC(=S)NC(=O)c2ccc(-c3ccc(Cl)cc3)o2)c1,1%,?,?,.,?,-19
Oc1cccc(/C=N/N=C/c2cccc(O)c2O)c1O,19%,-14%[11.6 µM],-19%,.,-20%,-14
Cc1ccc(-n2ncc3c2CC(C)(C)CC3NC(=O)CCc2cccnc2)cc1 (centres undefined),-9%,-3%,5%,2%,i,-6
COc1cc2c(cc1OC)C(COc1ccc(F)cc1)N(C(=O)c1cccc(F)c1)CC2 (centres undefined),.,.,-14%,10%,-5%,.
CC(=O)Nc1ccc(OCc2cccc(-c3nc4ccccc4c(=O)n3Cc3ccco3)c2)cc1,.,.,.,0%,.,.
O=C(CSc1ccc(-c2ccco2)nn1)c1cccc([N+](=O)[O-])c1,-4%,-32%[57.1 µM],-30%,-2%,5%,-64*
N#CC(C#N)=C(N)/C(C#N)=C/c1ccc(O)cc1,.,.,-6%[57.1 µM],6%,.,.
O=C(N/N=C/c1coc2ccccc2c1=O)c1cc(Br)c(O)c(Br)c1,-18%,-13%[11.6 µM],6%,1%[56.1 µM],-6%,-70*
N#CCC(N)=C(C#N)C#N,-3%,-14%,-5%,-3%,-4%,-76*
Cc1cccc(C(=O)Nc2ccc(C(=O)c3ccncc3)cc2)c1,.,-1%,.,.,7%,7
SMILES,Tb PFK inh,WRN inhibitor,FEN1 inhibitor,TDP1 inh,PGK inhibitor,PI5P4K alpha inh
O=C(Cc1nnc(-c2cc3ccccc3[nH]2)s1)Nc1cc(C(F)(F)F)ccc1Cl,.,.,.,0%,.,.
Cc1cc(SCc2ccc([N+](=O)[O-])cc2)nc(=O)[nH]1,?,-6%[11.6 µM],-3%,.,5%,-59*
CN(C)c1ccc(C=C2C(=O)c3ccccc3C2=O)cc1,.,.,-4%,.,.,.
Cn1ccc(-c2ccccc2)n1,0%,-6%,-3%,-4%,i,2
COc1ccc(/C=C2/SC(=S)NC2=O)cc1OCc1ccccc1,-1%,-19%,?,-2%,i,-75*
CCOc1cc(C2CC(=O)N3CN(C4CCCCC4)CSC3=C2C#N)ccc1O (centres undefined),-1%,6%,?,3%,1%,-60*
Cc1cc(NS(=O)(=O)c2ccc(NC(=O)CSc3nc4sc(C)c(C)c4c(=O)[nH]3)cc2)no1,-2%,-8%,-17%,5%,-13%,-23
O=c1ccc2ccc(O)c(O)c2o1,.,.,7.5µM*,?,.,.
O=C(NCc1ccccc1)C1=C[C@@H](c2ccc(Br)cc2)C[C@@H](OCCCCO)O1,-1%,-7%,-9%,5%,-9%,-2
O=c1oc2ccccc2c(O)c1/C=C1\C=Nc2ccccc21,2%,-31%,0%,-1%,1%,-56*
CN(CC(=O)Nc1n[nH]c(=S)s1)S(=O)(=O)c1cccc2cccnc12,-12%,0%,-15%,.,.,-57*
Oc1cc(O)c2c(c1)O[C@H](c1ccc(O)c(O)c1)[C@@H](O)C2,-11%,.,15%,-6%,-7%,-2
Cc1c(O)cc2c(c1O)C(=O)CC(c1ccc(O)cc1)O2 (centres undefined),5%,-8%[11.6 µM],?,-8%,-26%,-80*
O=[N+]([O-])c1cc(Cc2ccccc2)cc(C=Nc2ccc(N3CCOCC3)cc2)c1O,-5%,?,?,11%,-1%,-51*
CC(=O)c1c(C)[nH]c(C(=O)OC(C)C(=O)Nc2ccc(C)c(S(=O)(=O)N3CCOCC3)c2)c1C (centres undefined),-3%,4%,-2%,4%,-1%,2
O=C1NC(=S)SC1=C1CCCC1,?,45µM*,79µM*,.,-12%,?
C=CCN1c2ccccc2[C@]23C[C@@H](C(=O)OC)N(C(=O)c4cccs4)C2=NC(C(=O)OC)=C(C(=O)OC)[C@H]13,-3%,3%,-1%,17%[12.3 µM],-1%,-52*
CN(CC(=O)NC(=O)NCc1ccco1)Cc1nc2ccccc2c(=O)[nH]1,?,?,-20%,50µM*,-16%,.
NC(Cc1cc(I)c(Oc2ccc(O)c(I)c2)c(I)c1)C(=O)O (centres undefined),.,.,.,10%,.,.
O=C1C(=O)N(CC2CCCO2)C(c2ccccc2[N+](=O)[O-])/C1=C(/O)c1ccccc1 (centres undefined),-10%,-3%,?,0%,2%,8
Cc1cc2nc(/N=C(\N)NC(=O)C(C)C)nc(C)c2cc1C,2%,6%,-5%,5%,-8%,1

# Screening data as filed in PubChem BioAssay.
